From PubChem BioAssay AID1347426 (Functional Genomics Laboratory (NCATS/FGL), 2020) come the findings set out here.

About 1,400 (4.5%) of roughly 31,000 sequences were called active. The full list was thinned out, with actives kept by preference. Values without a mark were called inactive.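 How the source made its calls: active means median seed-adjusted z-score above 1 or below -1; inactive means the rest.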

This assay can be described thus: Novel Modifiers of Survival Motor Neuron (SMN) Protein: Gene Identification via Genome-wide siRNA Screen.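 Further: luminescence tracks full-length SMN protein made from the SMN2 reporter.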 Particulars: HEK293T SMN2-luciferase reporter, siRNA knockdown, 72 h; actives lie on both sides. In short, it runs like this:
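Steps: spot 1 pmol siRNA, add Lipofectamine RNAiMax in serum-free DMEM, seed HEK293T SMN2–luciferase reporter cells; incubate 72 h at 37 °C; add ONE-Glo; normalize luminescence to control siRNA, log10, MAD. Candidates: |MAD| > 1.0.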
In general terms: Reporter assays use an easily measured gene product as a stand-in for the process of interest.
AGAAUCGUGUGGAAAAAGATT against PARK7: the median seed-adjusted z-score was -0.357.
As to GCCGCAACAUGGAAGUACATT against MAPK8IP3, the median seed-adjusted z-score was 0.734.
For GUAUCUCAACAUCAAACUATT against LSM2, the median seed-adjusted z-score is -1.48 (active).
Then GGAGUUACGAUAGCCGGAATT against DIAPH1, with 0.145; and CCAGGAGAUCUUUGCCUUUTT against SLC4A3, with -0.7; and GCACCAGGAUAUGUCUUAATT against YY1AP1, with 0.0453.
Then GGUGGAUGCUCAAUCCAGATT against FOXO1, with 0.0591; and GGUCUACGUGAACAACUCUTT against KCNMB4, with 0; and CUGUAAGAUUAAAUCCCAATT against TMTC4, with -1.16 (active).
Then CUCUCUAUAUUGAAACCAATT against CHN1, with 2.1e-05.
Consider GGCAAGUGCUUCACUCAAATT against ZNF665, for which the median seed-adjusted z-score is 1.13 (active).
Then CCGAGAGUAUGUCGACUUATT against CBFB, with -0.0379; and GCUGCUGAAAGAUAUGAAATT against SPCS3, with 0.417.
Then GGCUCGUAUUUUCUGGUUUTT against ACHE, with 0.
Consider GGAACGAGAUUGUCAGAUUTT against POLR2B, for which the median seed-adjusted z-score was -4.81 (active).
Then GCACCGAGCUUUACAGUGUTT against LARP1, with 0.251; and ACUACCUUCUCAUCAAGGATT against CCL19, with 0.0364.
The same measure for GCACCGAACCCGUCUAUCATT against POU3F4: -0.314; for GGAUGUGGGUUUACUCUUUTT against SLC1A5: -0.104.
Then GCACAAGGAGUGACCUUCUTT against GCHFR, with -0.559.
With CCAUCAAGCUCUACAAGGATT against TOP3B, the median seed-adjusted z-score was -1.11 (active).
The same measure for GCCUUAAGGUCAAGGUCUATT against UNC5B: -0.0207; for GCACCUAUGCAGCUCUUCATT against FBLIM1: 0.0604.
Turning to CCUCGGCUCCAGCAAAUCATT against CACNB1, the median seed-adjusted z-score is 0.225.
Then UAAAGUUCUUUUAUCCAUUTT against UBE2D3, with 1.62 (active); and GCAGAUCCCUUGUUUUCCUTT against APLN, with 0.0181.
Then GGAACAGCGCAGUACGUUUTT against PDPK1, with 0.0807.
Regarding AGGCAUUCCUCGGAAGUCATT against SMAD7, the median seed-adjusted z-score is -0.25.
Then GAUACACUUUGUCACCAAATT against FLT3LG, with -0.166; and CAGCAUACAUGUUUAGUGATT against TRPC6, with -0.527; and GCUACUCCCUGAUUCAGAATT against SLC2A7, with -0.0337.
Take CAUGAACCCAGUGAAGAUATT against IRF6: the median seed-adjusted z-score was -1.79 (active).
As to GCUGCUUCAGACUACCAAATT against TXNDC9, the median seed-adjusted z-score is -0.176.
The same measure for CAUGCUCGUGGGUAACAAATT against RAB25: -0.04; for GGACAAGACGCAAGAAGAATT against TEF: 0; for AGUAUGUGCUGAUCCGAGUTT against PHPT1: 1.27 (active).
The same measure for CAGUUACUCUGGGAGUAUATT against PRPF3: -0.289; for AGCAUGUGGUAGACGAGAATT against RGS19: 0.295; for GGGUCAUCCGAGAAAAGAATT against ADAMTS17: 0.257.
The same measure for GGAAAGUCCUGUUUGAUCATT against RHBDL3: 0.56; for CCACCAGCGUGAUCAUUGUTT against GALNT6: -0.287; for CCCUUUUCGUGGUCUAUGATT against LCMT2: -0.0205.
In the case of GCACUGAUGUAAAUUACUUTT against RAB6C, the median seed-adjusted z-score was -1.08 (active).
Then GACAUAUAAUGACAUAGAUTT against TRAK1, with 0.298; and GUAUGCGACUGGGAUCUUATT against HP, with 0; and GUUCCUUAUUGUUAAGGUATT against PCDHB10, with -0.09.
Take AGAAAGUACUGCACAGAGATT against PCDH8: the median seed-adjusted z-score is -1.03 (active).
Take CGAUCAUUACCUCUCCAGATT against ARHGEF4: the median seed-adjusted z-score is 0.332.
On to CCUACUCUGUUGUUCGAAATT against C3, for which the median seed-adjusted z-score was 0.0281.
Then GGUGUUGUCUUGAGGUACATT against ADAMTS1, with 0.173; and CCUCUAACCUUAGAUGAAATT against GTF2E2, with -1.32 (active); and AGAGGUUUGGCAGAAAUACTT against NPFF, with -0.631.
The same measure for CAACAAGUGUCUAAAUGUUTT against GNG11: 0.00609; for CAGUGUAAUUAGGCAACUATT against MYO3A: 0.0776; for ACAAUACCCUCAGACUGAATT against NMUR1: -0.265.
Then GGCAAAAACUGUGAAUUAUTT against F10, with -0.0033; and CCAACAUCGAGUCCCUCAATT against SLC29A3, with -0.0626.
As to GAUGACUACUUAGCUCUAATT against FLJ90650, the median seed-adjusted z-score was 0.427.
Then GUACCUUGAGAAGAAAUUUTT against ACCN1, with -0.325; and CGAGAUAACUACUGCCGAUTT against PCOLCE2, with -1.15 (active).
Then GUAUCUAACUUAUCUACUATT against HTR5A, with -0.0687; and CCACCUUCGAUGUUCCCAUTT against HMG20B, with 0.231; and GAUUGUCUUCGGUCUAUUATT against STAM, with 0.
The same measure for GGAGUUUGAGGUAUACCUATT against IL6: -0.436.
Turning to GGGAAUAGCUUAUCUUGUUTT against RFC4, the median seed-adjusted z-score is -0.386.
For CUCUGAACAUCAACCCGGATT against DMRTB1, the median seed-adjusted z-score was -0.393.
In the case of CAGUACUACGUGAAACUGATT against BAT1, the median seed-adjusted z-score is -1.49 (active).
The same measure for GCAAGUGUUUUGAUCAAAATT against ZNF662: 0.352.
As for GGUGAUGAGAGAUCCCAAUTT against PABPC4, the median seed-adjusted z-score is -0.42.
